We go through one sequence from publication PMC7862700, “An all-to-all approach to the identification of sequence-specific readers for epigenetic DNA modifications on cytosine”.

Holding throughout (assay): DAPPL (digital affinity profiling via proximity ligation, sequencing); 10 mM Tris-HCl pH 7.5, 50 mM NaCl, 1 mM DTT, 4% glycerol, room temperature, 30 min; GST-TFs on glutathione beads, 16-mer random dsDNA library, 0.1% formaldehyde crosslink after washing; high values mean tight binding
Holding throughout (details): protein: recombinant; tags: N-terminal GST; dsDNA, one strand shown

In one assay the target is T1, FLI1 (Homo sapiens, UniProt Q01543 1-452).
T1 sequence: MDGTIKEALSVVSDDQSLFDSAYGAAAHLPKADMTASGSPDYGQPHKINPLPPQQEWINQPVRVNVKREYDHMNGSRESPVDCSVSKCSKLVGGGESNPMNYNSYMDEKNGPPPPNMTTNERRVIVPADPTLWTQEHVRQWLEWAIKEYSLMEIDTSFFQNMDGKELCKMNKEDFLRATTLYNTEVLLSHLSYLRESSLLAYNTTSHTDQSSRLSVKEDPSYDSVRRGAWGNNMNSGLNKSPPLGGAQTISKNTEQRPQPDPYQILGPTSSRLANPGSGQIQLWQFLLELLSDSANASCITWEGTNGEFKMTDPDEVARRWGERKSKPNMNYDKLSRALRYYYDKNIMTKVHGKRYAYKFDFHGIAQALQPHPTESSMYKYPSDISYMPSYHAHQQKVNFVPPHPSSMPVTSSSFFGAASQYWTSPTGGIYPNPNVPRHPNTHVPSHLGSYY
In a few lines: (§1)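 After expression in yeast as GST fusions, human transcription factors were bound to glutathione beads, DNA-barcoded and mixed with a tag-only sample. The pools were incubated with 200 nmole of a 16-mer random double-stranded DNA library in Tris/NaCl/DTT/glycerol buffer (30 min, room temperature), washed and crosslinked with 0.1% formaldehyde. Proximity ligation with BsaI/T4 ligase ran for 1 h at 37 °C, before PCR amplification and sequencing on an Illumina NextSeq500. Binding signal is a hexamer's read frequency for a factor divided by its frequency for the tag-only sample.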

A further assay concerns the target T2, ELK1 (Homo sapiens, UniProt P19419 1-428).
T2 sequence: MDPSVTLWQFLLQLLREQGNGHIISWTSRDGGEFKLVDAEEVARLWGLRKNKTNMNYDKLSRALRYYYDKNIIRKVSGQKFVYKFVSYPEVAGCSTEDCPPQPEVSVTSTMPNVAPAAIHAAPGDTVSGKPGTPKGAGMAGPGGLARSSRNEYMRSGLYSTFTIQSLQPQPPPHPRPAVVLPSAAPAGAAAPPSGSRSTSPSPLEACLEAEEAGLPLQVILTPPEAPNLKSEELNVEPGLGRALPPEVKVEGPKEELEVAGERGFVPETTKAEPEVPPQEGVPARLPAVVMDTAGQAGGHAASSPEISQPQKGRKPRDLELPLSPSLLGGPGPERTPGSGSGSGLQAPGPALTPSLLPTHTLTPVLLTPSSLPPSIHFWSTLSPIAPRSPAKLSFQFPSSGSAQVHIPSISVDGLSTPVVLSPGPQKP
In a few lines:
as §1

Another assay deals with T3, GABPA (Homo sapiens, UniProt Q06546 1-454).
T3 sequence: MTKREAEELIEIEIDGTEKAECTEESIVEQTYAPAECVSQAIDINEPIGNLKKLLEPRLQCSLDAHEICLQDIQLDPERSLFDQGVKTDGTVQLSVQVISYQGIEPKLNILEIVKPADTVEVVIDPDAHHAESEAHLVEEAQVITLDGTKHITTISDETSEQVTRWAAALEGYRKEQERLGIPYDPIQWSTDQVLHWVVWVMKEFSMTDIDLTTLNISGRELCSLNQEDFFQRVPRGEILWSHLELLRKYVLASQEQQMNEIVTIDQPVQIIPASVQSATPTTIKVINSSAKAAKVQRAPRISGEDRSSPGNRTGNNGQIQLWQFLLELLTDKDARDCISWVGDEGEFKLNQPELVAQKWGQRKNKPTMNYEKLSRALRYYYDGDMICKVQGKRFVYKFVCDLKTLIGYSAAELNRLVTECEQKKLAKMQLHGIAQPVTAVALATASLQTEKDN
In a few lines:
as §1

The next assay has as its target T4, ERG (Homo sapiens, UniProt P11308 1-479).
T4 sequence: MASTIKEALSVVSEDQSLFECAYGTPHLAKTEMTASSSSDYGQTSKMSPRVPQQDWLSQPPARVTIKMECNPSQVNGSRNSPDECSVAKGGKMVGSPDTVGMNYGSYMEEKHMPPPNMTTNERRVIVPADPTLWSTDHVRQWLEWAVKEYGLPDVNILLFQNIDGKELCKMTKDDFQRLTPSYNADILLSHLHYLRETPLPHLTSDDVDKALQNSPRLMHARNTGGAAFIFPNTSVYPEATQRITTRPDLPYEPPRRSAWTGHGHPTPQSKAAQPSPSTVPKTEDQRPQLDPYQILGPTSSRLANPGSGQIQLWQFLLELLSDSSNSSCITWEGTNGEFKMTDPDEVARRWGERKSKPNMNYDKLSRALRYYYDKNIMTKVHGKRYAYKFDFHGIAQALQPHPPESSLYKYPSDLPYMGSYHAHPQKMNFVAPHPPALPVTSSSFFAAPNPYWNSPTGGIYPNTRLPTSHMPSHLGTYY
In a few lines: as §1

The target of a further assay is ELF1 (Homo sapiens, UniProt P32519 1-619). The gist of the method: as §1
For a further assay, the target named is T5, EHF (Homo sapiens, UniProt Q9NZC4 1-300).
T5 sequence: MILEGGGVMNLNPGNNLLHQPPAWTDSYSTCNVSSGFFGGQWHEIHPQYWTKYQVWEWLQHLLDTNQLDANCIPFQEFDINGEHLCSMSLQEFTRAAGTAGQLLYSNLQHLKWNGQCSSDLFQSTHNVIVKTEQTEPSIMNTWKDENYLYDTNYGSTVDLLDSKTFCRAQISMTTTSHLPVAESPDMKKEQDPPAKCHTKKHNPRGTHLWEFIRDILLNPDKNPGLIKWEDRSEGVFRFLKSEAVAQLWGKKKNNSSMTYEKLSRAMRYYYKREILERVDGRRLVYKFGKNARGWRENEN
In a few lines: as §1

The next assay concerns the target SPI1 (Homo sapiens, UniProt P17947 1-270). In a few lines: as §1
Another assay has as its target SPIB (Homo sapiens, UniProt Q01892 1-262). In a few lines:
as §1

For another assay, the target named is T6, ELK3 (Homo sapiens, UniProt P41970 1-407).
T6 sequence: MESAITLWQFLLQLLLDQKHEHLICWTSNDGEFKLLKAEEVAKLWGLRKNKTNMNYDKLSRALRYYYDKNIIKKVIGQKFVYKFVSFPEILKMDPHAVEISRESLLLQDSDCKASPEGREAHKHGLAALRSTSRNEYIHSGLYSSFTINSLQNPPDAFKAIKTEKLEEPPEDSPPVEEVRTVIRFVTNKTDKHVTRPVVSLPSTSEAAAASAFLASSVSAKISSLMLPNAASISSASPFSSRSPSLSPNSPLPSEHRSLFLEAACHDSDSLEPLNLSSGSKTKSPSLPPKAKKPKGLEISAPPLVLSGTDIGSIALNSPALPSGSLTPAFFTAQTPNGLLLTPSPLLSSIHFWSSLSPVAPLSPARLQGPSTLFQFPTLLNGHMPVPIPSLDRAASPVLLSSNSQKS
The gist of the method: as §1

The next assay addresses T7, FEV (Homo sapiens, UniProt Q99581 1-238).
T7 sequence: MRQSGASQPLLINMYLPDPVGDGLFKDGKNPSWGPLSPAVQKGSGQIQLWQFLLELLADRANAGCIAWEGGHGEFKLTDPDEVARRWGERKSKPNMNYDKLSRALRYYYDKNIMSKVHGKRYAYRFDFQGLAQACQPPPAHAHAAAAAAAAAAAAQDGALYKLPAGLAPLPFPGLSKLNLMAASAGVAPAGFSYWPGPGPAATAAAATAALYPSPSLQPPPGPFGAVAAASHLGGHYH
In a few lines: as §1

In another assay the target is ETV5 (Homo sapiens, UniProt P41161 1-510). The gist of the method: as §1
A further assay addresses T8, SPIC (Homo sapiens, UniProt Q8N5J4 1-248).
T8 sequence: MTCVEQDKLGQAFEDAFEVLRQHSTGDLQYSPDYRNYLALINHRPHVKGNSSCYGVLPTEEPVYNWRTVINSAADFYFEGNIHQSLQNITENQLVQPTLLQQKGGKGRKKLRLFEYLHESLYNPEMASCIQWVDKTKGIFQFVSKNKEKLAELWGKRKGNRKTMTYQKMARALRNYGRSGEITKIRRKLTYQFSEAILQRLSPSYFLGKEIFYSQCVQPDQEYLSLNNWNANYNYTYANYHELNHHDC
The gist of the method: as §1

The next assay has as its target ELF4 (Homo sapiens, UniProt Q99607 1-663). In a few lines: as §1
The target of a further assay is ETV1 (Homo sapiens, UniProt P50549 1-477). In a few lines:
as §1

A further assay has as its target T9, ERF (Homo sapiens, UniProt P50548 1-548).
T9 sequence: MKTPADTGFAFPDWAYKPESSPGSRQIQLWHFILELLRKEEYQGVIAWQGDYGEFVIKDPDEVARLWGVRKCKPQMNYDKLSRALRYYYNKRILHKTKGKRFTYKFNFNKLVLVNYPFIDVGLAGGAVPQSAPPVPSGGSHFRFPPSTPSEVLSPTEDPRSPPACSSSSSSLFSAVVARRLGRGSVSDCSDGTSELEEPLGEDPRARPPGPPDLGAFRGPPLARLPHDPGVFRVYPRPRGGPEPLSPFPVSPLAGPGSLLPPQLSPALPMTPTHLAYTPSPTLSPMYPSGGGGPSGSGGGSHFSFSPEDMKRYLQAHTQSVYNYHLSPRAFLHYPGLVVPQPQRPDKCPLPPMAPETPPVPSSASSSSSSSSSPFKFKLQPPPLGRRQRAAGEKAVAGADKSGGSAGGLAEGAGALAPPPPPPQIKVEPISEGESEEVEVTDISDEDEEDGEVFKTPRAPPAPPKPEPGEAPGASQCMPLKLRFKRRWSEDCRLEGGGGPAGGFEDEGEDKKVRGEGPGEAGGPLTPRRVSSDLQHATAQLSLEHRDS
The gist of the method:
as §1

In another assay the target is T10, ETS2 (Homo sapiens, UniProt P15036 1-469).
T10 sequence: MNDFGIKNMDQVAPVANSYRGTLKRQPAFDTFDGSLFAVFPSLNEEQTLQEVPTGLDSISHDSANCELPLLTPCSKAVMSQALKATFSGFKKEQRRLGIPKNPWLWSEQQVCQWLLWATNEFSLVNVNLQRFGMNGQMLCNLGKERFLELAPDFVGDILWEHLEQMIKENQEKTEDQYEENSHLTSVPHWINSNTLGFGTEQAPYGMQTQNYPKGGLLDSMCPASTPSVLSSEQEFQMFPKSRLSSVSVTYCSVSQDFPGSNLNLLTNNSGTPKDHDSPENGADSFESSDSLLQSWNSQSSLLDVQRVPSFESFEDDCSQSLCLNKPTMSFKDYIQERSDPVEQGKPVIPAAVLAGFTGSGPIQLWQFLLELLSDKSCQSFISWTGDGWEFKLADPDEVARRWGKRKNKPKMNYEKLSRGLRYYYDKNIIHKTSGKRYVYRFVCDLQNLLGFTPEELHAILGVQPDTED
In a few lines:
as §1

The target in another assay is T11, ELF5 (Homo sapiens, UniProt Q9UKW6-2 1-255).
T11 sequence: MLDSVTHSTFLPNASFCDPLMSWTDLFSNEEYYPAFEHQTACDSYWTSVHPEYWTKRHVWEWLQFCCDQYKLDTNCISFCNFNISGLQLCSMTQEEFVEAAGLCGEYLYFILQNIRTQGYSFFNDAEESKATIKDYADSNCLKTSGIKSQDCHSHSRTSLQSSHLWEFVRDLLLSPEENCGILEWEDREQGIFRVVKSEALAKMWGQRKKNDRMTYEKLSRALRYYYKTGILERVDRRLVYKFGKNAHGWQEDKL
In a few lines:
as §1

The target in another assay is T12, ETV3 (Homo sapiens, UniProt P41162-2 1-143).
T12 sequence: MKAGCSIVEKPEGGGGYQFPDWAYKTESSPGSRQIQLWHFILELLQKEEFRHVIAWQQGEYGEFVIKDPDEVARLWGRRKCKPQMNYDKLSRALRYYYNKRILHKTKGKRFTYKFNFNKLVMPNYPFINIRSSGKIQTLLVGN
In a few lines: as §1

In the next assay the target is ETV6 (Homo sapiens, UniProt P41212 1-452). The gist of the method: as §1
ETV6, sequence (P41212 whole entry): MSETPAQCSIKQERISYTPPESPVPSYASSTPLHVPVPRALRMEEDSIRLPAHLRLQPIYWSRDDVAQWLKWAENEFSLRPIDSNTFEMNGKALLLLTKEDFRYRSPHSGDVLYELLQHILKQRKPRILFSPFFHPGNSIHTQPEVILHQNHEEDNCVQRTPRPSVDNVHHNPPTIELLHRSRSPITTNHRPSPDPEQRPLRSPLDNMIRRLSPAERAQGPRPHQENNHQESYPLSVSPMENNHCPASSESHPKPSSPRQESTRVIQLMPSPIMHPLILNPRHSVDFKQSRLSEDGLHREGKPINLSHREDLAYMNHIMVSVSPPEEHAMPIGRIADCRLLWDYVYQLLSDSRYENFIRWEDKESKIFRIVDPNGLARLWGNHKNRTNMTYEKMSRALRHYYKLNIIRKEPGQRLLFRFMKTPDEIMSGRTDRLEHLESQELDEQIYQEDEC

SPIB, sequence (Q01892 whole entry): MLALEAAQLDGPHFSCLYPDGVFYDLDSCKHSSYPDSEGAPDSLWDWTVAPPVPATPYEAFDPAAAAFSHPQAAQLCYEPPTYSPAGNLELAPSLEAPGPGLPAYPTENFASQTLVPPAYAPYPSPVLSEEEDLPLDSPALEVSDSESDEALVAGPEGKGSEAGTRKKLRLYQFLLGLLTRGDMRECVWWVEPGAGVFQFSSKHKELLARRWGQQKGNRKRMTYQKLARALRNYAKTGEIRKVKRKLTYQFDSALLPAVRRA
ELF4, sequence (Q99607 whole entry): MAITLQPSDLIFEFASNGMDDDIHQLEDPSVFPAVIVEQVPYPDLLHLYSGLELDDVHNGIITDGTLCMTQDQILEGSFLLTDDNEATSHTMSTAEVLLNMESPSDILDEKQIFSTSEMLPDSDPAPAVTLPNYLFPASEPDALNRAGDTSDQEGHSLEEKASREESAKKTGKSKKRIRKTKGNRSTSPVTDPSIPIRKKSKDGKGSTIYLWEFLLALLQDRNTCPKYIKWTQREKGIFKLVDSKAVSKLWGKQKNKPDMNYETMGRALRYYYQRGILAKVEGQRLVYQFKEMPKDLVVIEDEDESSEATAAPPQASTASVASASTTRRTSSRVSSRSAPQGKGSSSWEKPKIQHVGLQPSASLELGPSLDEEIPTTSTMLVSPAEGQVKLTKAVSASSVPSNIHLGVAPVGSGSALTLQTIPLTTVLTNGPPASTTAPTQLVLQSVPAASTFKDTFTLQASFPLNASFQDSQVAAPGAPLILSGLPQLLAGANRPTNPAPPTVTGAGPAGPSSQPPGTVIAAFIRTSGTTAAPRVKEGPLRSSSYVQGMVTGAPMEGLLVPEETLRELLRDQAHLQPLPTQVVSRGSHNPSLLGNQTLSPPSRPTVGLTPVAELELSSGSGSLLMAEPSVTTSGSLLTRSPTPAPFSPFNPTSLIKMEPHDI
ETV5, sequence (P41161 whole entry): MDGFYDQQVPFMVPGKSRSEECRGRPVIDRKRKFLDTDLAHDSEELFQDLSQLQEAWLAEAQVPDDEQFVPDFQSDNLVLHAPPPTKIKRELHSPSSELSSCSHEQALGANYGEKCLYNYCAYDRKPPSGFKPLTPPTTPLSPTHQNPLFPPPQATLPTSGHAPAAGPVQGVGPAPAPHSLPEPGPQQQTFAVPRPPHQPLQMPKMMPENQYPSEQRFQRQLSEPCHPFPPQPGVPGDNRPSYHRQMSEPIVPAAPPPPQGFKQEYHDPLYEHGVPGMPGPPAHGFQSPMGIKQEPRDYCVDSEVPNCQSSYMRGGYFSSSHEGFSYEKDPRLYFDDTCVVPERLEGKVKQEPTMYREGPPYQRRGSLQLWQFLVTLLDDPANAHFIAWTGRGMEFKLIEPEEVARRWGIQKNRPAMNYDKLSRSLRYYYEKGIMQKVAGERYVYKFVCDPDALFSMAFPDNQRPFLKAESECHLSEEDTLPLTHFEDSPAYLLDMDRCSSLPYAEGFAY
ELF1, sequence (P32519 whole entry): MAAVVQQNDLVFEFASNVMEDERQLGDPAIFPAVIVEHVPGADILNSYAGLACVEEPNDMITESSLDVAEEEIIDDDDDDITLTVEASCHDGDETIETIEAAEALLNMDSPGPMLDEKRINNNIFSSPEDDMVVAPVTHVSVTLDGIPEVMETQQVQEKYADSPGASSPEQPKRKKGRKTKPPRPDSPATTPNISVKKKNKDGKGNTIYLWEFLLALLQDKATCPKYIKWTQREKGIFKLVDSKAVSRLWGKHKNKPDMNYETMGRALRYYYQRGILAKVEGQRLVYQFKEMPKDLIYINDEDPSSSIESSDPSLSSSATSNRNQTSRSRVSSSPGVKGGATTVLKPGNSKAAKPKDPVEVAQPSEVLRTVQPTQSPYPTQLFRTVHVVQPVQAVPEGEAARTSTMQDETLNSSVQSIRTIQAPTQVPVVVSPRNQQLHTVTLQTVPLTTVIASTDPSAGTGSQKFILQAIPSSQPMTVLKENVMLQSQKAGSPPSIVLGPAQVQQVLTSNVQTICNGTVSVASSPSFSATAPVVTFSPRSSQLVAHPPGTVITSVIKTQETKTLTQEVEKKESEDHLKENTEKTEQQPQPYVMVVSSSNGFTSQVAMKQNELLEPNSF
ETV1, sequence (P50549 whole entry): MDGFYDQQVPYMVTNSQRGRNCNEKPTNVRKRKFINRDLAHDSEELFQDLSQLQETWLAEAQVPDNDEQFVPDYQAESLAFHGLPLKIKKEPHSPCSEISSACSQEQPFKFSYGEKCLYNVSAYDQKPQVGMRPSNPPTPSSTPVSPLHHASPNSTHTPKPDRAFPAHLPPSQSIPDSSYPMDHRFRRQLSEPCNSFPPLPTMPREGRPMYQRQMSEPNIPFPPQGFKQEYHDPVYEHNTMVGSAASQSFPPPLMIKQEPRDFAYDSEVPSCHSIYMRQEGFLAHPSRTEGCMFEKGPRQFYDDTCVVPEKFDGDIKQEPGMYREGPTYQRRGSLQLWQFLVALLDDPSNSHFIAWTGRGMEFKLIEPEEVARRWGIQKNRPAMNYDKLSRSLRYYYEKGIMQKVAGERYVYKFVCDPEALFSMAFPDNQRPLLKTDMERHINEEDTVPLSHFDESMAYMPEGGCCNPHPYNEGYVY

Consider GTGTCC, for which the binding signal with FLI1 was 1.03 fold enrichment (6-mer frequency, TF over GST control); in the assay with ELK1 it was 1.07 fold enrichment (6-mer frequency, TF over GST control); in the assay with GABPA, 1.1 fold enrichment (6-mer frequency, TF over GST control); with ERG, 1.13 fold enrichment (6-mer frequency, TF over GST control); with ELF1 it was 1.1 fold enrichment (6-mer frequency, TF over GST control); in the assay with EHF, 1.08 fold enrichment (6-mer frequency, TF over GST control). The binding signal with SPI1 is 1.08 fold enrichment (6-mer frequency, TF over GST control); in the assay with SPIB, 1.13 fold enrichment (6-mer frequency, TF over GST control); with ELK3, 1.05 fold enrichment (6-mer frequency, TF over GST control); in the assay with FEV, 1.1 fold enrichment (6-mer frequency, TF over GST control); in the assay with ETV5 it was 1.16 fold enrichment (6-mer frequency, TF over GST control); in the assay with SPIC it was 1.2 fold enrichment (6-mer frequency, TF over GST control). The binding signal was 1.08 fold enrichment (6-mer frequency, TF over GST control) in the assay with ELF4; 1.02 fold enrichment (6-mer frequency, TF over GST control) with ETV1; 1.06 fold enrichment (6-mer frequency, TF over GST control) with ERF; 1.16 fold enrichment (6-mer frequency, TF over GST control) in the assay with ETS2; 1.1 fold enrichment (6-mer frequency, TF over GST control) in the assay with ELF5; 1.2 fold enrichment (6-mer frequency, TF over GST control) with ETV3. Moreover, in the assay with ETV6, the binding signal is 1.02 fold enrichment (6-mer frequency, TF over GST control).
